This is an account of results in PubChem BioAssay (NCATS).

Unmarked numbers belong to inactive results. Results filed as inconclusive are left out. The source made the active and inactive calls. Unless noted, calls come from the whole dose curve; as a rule, active = well fitted curve in the direction sought with a large enough effect; inconclusive = small, poorly fitted or top-dose-only effect, or another doubt; inactive = no such curve, though single readings can be large; an effect the other way counts as inactive or inconclusive.

The target of test [1] is Endonuclease 4 (Escherichia coli (strain K12)) (UniProt P0A6C1). Put plainly: Counterscreen for APE1 Inhibitors: qHTS Validation Assay for Inhibitors of Endonuclease IV (AID 1708). Note: % is set by controls: 0 for no effect and ±100 for the full control effect. In outline:
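The reaction buffer contained 50 mM Tris-HCl pH 7.5, 50 mM NaCl, 2 mM MgCl2, 1 mM DTT and 0.01% Tween-20. Incision of a 50 nM fluorophore/quencher THF substrate by 2 nM enzyme was measured kinetically.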

Test [2] is described as follows: qHTS for differential inhibitors of proliferation of Plasmodium falciparum line 3D7 (AID 1876). Note: potency is the fitted concentration of half-maximal effect.
Test [3] in a line: qHTS for differential inhibitors of proliferation of Plasmodium falciparum line D10 (AID 1877).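 Note: parasites grown with compound for 72 h before DNA staining.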 Note: potency is the fitted concentration of half-maximal effect. For orientation: qHTS replaces the single test concentration by a dilution series.
A short description of test [4]: qHTS for differential inhibitors of proliferation of Plasmodium falciparum line Dd2 (AID 1882). Note: nearly all actives have a fitted effect of over 65% in size. Note: potency is the fitted concentration of half-maximal effect. The note with it: Potency: Plasmodium falciparum Dd2 proliferation inhibition. In outline: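 RBC culture, 0.3% parasitemia / 2.5% Hct final; cpd added by pin tool in DMSO; 72 h, 37 C, 5% CO2; lysis buffer + SYBR Green I, o/n RT dark; FI 485/535; norm. to artemisinin 0.29 uM and DMSO.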

Test [5] in a line: Validation screen for inhibitors of Lassa infection (AID 463096; calls by dose curve; note: % is set by controls: 0 for no effect and ±100 for the full control effect).
Test [6] in a line: Quantitative high throughput screen for delayed death inhibitors of the malarial parasite plastid, 48 hour incubation (AID 488752). Note: nearly all actives have a fitted effect of over 65% in size. Note: potency is the fitted concentration of half-maximal effect. In outline:
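Cultures: infected erythrocytes at final 2% hematocrit and 0.1% parasitemia in Albumax-supplemented RPMI. Parasites express integrated firefly luciferase. Incubation with compound lasts 48 h before luminescent detection of remaining reporter activity.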

Test [7] deals with Cytochrome P450 2C9 (Homo sapiens) (UniProt P11712). Nature of the test: qHTS Assay for Inhibitors and Substrates of Cytochrome P450 2C9 (AID 883). Note: nearly all actives have a fitted effect of over 60% in size. Note: potency is the fitted concentration of half-maximal effect. An outline of the steps: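 Inhibition of CYP2C9 is scored as loss of luminescence, with 57uM sulphaphenazole defining 100% inhibition. Substrate Luciferin-H is used at 100uM, equal to its KM; enzyme at 10nM in 25mM KPO4, 60 min at 37C with NADPH regeneration.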
Cytochrome P450 2C9 (Homo sapiens), sequence (P11712 whole entry, looked up): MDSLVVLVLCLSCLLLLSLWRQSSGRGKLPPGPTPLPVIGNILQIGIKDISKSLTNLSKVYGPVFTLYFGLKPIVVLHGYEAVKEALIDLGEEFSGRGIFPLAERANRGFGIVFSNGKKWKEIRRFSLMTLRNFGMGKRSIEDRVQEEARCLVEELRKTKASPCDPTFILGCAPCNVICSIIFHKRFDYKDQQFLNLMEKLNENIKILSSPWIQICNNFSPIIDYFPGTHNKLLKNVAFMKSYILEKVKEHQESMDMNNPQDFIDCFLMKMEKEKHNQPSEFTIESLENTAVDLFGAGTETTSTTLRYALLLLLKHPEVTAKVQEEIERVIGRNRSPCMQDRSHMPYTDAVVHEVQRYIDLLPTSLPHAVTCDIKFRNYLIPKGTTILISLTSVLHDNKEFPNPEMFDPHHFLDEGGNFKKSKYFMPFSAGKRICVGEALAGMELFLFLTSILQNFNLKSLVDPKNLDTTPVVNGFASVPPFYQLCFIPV

Test [8] can be described thus: qHTS Assay for Modulators of Human Peripheral Myelin Protein 22 (PMP22) Expression/Activity (AID 1967; active = well fitted curve in the direction sought with a large enough effect in the signal ratio; the % refers to the signal ratio;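 note: 0% = untreated cells and 100% end not stated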). An outline of the steps:
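Mouse MSC80 Schwann line, Pmp22 promoter–CBG68 reporter, EF-alpha–CBR internal control. 24h compound exposure, 37 °C/5% CO2, DMEM + 10% FBS. Readout: corrected green/red luminescence ratio, normalized to untreated cells; concentration-response curves fitted and classified.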

Test [9] in a line: Validation screen for small molecules that induce DNA re-replication in MCF 10A normal breast cells (AID 463097). Note: 0% is about no effect; nearly all actives have a fitted effect of over 60% in size. An outline of the steps:
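250 MCF 10A cells/well; compound pin-transferred; 48 hr, 37 C, 5% CO2; Hoechst 40 min; imaged 405/500-530 nm. Hits = more high-intensity nuclei.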

Test [10] in a line: Quantitative high throughput screen for delayed death inhibitors of the malarial parasite plastid, 96 hour incubation (AID 488745). Note: series mostly up to about 29 µM; % is set by controls: 0 for no effect and ±100 for the full control effect; nearly all actives have a fitted effect of over 70% in size. An outline of the steps:
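Two-generation (96 h) exposure of luciferase-reporter P. falciparum in erythrocytes, 2% hematocrit, 0.1% parasitemia final, 37 C, 5% CO2, RPMI 1640 with 0.5% Albumax. Growth inhibition scored by reduced luminescence.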

Test [11] deals with Voltage-gated inwardly rectifying potassium channel KCNH2 (Homo sapiens) (UniProt Q12809). Put plainly: qHTS Assay for Small Molecule Inhibitors of the Human hERG Channel Activity (AID 588834).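 Note: lower thallium flux fluorescence means stronger hERG block; nearly all actives have a fitted effect of over 50% in size.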 Note: potency is the fitted concentration of half-maximal effect. An outline of the steps: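 Thallium-flux (FluxOR) read-out on FDSS: fluorescence read 10 s before and 2 min after stimulation buffer. hERG-BacMam-transduced U2OS cells, compound exposure about 10 min. AC50 by standard Hill equation.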
Voltage-gated inwardly rectifying potassium channel KCNH2 (Homo sapiens), sequence (Q12809 whole entry, looked up): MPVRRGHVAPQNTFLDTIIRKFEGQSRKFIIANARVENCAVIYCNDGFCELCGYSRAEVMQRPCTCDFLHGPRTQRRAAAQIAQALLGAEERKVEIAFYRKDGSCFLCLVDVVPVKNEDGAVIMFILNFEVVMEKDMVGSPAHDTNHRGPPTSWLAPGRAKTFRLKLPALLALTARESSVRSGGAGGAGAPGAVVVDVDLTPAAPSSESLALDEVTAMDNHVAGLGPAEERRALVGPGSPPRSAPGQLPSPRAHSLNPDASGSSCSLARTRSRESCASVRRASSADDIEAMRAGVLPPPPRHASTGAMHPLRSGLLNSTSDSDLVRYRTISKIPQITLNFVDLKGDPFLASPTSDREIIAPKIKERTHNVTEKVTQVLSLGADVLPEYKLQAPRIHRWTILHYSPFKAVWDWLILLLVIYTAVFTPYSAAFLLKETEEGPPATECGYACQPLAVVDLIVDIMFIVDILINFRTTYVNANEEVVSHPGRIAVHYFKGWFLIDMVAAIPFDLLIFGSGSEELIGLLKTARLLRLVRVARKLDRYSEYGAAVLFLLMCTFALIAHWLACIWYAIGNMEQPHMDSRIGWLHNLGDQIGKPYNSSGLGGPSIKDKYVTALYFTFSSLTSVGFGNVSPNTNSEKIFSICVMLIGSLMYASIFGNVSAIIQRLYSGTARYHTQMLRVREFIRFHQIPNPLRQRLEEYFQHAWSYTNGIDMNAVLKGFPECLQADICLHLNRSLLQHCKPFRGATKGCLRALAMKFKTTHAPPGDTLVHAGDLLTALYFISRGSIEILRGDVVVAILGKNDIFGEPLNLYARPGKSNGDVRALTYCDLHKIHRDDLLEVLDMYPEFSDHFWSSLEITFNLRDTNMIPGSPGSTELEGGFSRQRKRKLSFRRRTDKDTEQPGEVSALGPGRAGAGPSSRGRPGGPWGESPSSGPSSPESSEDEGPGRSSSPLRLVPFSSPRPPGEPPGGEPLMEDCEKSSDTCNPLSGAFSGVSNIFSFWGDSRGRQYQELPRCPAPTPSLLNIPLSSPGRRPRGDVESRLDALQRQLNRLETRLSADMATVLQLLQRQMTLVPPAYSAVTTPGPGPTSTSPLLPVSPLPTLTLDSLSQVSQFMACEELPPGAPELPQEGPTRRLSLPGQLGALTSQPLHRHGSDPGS

The target of test [12] is Cytochrome P450 3A4 (Homo sapiens) (UniProt P08684). Put plainly: qHTS Assay for Inhibitors and Substrates of Cytochrome P450 3A4 (AID 884). Note: nearly all actives have a fitted effect of over 50% in size. Note: potency is the fitted concentration of half-maximal effect. In outline: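 Luminescent readout of luciferin produced by CYP3A4 (20 nM) dealkylation of Luciferin-PPXE, 25 uM (its KM). NADPH-driven reaction ran 60 min at RT after 10 min compound preincubation; data scaled to 57 uM ketoconazole as 100% inhibition.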
Cytochrome P450 3A4 (Homo sapiens), sequence (P08684 whole entry, looked up): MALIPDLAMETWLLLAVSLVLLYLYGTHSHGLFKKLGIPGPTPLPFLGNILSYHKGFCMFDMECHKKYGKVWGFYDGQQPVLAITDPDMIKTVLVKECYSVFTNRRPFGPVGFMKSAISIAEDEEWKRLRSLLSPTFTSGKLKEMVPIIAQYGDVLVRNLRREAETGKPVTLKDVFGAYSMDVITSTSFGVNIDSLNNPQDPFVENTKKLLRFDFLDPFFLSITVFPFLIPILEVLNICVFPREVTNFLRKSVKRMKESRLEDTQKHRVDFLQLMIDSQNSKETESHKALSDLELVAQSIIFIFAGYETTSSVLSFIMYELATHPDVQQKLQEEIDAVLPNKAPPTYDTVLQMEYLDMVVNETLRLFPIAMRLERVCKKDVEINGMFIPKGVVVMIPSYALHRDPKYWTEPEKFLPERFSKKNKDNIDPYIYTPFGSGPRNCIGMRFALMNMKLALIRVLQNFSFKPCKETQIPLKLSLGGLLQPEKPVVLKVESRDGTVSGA

The nature of test [13]: Confirmation and Secondary Assay for Modulators of Hemoglobin Beta Chain Splicing at IVS2 654 locus (AID 910).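 Note: HeLa cells stably carrying EGFP split by mutant beta-globin IVS2-654 intron; per-well total GFP intensity by laser scanning cytometry after 2-day treatment; % of control where 0% means no effect.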 In outline: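 Readout: per-well total peak green fluorescence (488 nm ex, 500–520 nm em) from objects 5–250 µm, reflecting correct splicing of an EGFP-654 reporter. Compounds were applied for 2 days at 37 °C to overnight-plated HeLa EGFP-654 cells; controls were DMSO and 500 nM IVS2-654 PNA.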

Test [14] is described as follows: Confirmation and Secondary Assay for Modulators of Hemoglobin Beta Chain Splicing at IVS2 705 locus (AID 930).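 Note: HeLa cells stably expressing the EGFP-705 splicing reporter; series mostly up to about 46 µM; % of control where 0% means no effect.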 In outline: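 HeLa cells stably carrying EGFP interrupted by mutant beta-globin IVS2-705 intron (CMV-driven) were seeded at 500 cells/well, treated next day with compound for 2 days at 37C; corrected splicing restores EGFP, read as total peak GFP intensity per well.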

For test [15], the target named is Rap guanine nucleotide exchange factor 3 (Homo sapiens) (UniProt O95398). Nature of the test: Confirmatory qHTS for agonist of cAMP-regulated guanine nucleotide exchange factor 3 (EPAC1) (AID 1645881).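 Note: EPAC1 catalysed release of BODIPY-GDP from Rap1B seen as fluorescence loss; 100% = effect of cAMP agonist control; nearly all actives have a fitted effect of over 75% in size.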
Rap guanine nucleotide exchange factor 3 (Homo sapiens), sequence (O95398 whole entry, looked up): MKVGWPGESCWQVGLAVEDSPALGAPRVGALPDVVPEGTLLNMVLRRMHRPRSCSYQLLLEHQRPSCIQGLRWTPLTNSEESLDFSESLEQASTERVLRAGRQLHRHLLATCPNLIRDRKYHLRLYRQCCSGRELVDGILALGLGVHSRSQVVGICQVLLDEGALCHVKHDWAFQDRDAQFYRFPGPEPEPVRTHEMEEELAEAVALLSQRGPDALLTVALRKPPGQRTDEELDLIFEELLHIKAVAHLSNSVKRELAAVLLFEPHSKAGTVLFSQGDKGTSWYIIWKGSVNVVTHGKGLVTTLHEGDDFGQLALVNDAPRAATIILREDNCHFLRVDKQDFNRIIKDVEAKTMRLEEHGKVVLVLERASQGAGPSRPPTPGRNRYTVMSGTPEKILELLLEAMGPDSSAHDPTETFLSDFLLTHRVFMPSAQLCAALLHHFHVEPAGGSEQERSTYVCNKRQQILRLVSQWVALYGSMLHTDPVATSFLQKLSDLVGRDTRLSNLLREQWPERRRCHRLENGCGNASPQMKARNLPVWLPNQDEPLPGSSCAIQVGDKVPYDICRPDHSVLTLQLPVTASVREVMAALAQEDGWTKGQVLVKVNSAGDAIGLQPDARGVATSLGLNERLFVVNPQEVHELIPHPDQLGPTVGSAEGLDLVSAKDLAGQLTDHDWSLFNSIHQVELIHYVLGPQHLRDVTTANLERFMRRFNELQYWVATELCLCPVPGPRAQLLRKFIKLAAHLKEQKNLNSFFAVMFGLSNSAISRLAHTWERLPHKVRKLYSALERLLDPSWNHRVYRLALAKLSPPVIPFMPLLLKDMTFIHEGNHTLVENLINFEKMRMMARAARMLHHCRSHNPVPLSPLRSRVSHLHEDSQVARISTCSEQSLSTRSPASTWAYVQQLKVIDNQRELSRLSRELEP
For test [16], the target named is Rap guanine nucleotide exchange factor 4 (Homo sapiens) (UniProt Q8WZA2). Nature of the test: Confirmatory qHTS for agonist of cAMP-regulated guanine nucleotide exchange factor 4 (EPAC2) (AID 1645884).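 Note: nucleotide exchange releases bodipy-GDP from Rap1 and this lowers its fluorescence; % is set by controls: 0 for no effect and ±100 for the full control effect; nearly all actives have a fitted effect of over 65% in size.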
Rap guanine nucleotide exchange factor 4 (Homo sapiens), sequence (Q8WZA2 whole entry, looked up): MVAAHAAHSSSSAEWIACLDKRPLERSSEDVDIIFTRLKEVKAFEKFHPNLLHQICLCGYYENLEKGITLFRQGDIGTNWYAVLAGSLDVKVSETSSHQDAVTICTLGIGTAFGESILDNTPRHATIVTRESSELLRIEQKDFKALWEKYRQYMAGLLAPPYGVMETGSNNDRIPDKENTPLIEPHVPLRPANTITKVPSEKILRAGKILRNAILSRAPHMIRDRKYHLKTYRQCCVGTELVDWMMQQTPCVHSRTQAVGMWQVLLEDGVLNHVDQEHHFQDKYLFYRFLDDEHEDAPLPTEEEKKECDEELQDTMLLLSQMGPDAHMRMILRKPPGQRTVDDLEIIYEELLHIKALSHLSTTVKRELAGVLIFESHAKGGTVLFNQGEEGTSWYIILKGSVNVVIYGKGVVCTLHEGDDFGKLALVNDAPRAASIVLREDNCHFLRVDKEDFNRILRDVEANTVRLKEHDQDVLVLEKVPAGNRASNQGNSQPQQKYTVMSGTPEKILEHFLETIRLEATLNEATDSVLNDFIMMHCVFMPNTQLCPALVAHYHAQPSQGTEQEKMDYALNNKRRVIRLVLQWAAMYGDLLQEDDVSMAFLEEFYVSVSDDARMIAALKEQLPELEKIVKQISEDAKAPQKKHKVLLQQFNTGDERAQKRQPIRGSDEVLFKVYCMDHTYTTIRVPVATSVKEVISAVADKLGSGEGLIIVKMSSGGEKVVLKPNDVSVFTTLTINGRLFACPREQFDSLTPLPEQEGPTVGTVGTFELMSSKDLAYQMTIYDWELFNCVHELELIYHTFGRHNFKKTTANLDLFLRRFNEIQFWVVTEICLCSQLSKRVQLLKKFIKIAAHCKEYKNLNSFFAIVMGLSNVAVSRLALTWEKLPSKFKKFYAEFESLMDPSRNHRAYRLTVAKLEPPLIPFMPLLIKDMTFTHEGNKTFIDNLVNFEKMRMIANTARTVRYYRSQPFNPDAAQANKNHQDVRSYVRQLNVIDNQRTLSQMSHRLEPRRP
A short description of test [17]: qHTS Assay for Identification of Small Molecule Antagonists for NFkB Signaling Pathway (AID 895; active = well fitted inhibition curve with a large enough effect in the signal ratio, with a control signal flat, not every such curve was filed as active; the % refers to the signal ratio; note: % is set by controls: 0 for no effect and ±100 for the full control effect). In outline: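 Beta-lactamase reporter read-out (460 and 530 nm emission ratio, 405 nm excitation, 2 hrs substrate loading RT) after 5 hr stimulation with 10 pM TNF alpha in compound-treated NFkB-bla ME-180 cells in low-serum medium.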
Test [18] can be described thus: qHTS Assay for Identification of Small Molecule Agonists for Hypoxia Response Element Signaling Pathway (AID 914; active = well fitted activation curve with a large enough effect in the signal ratio, with a control signal flat, not every such curve was filed as active; the % refers to the signal ratio; note: % of control where 0% means no effect). The following applies: ME-180 HRE-bla reporter, beta-lactamase ratio, CoCl2, 17 h; activation: hits give high values. In outline: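 ME-180 cells carrying an HRE-driven beta-lactamase reporter were treated with compounds in a titration series plus an EC50 level of CoCl2 for 17 h at 37 degrees Celsius; CCF4 readout as the 460nm/530nm ratio gave AC50 values.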

Test [19] in a line: qHTS Assay for Identification of Small Molecule Antagonists for Thrombopoietin (TPO) Signaling Pathway (AID 918). Note: potency is the fitted concentration of half-maximal effect; nearly all actives have a fitted effect of over 60% in size. The note with it: TPO-dependent cell signaling reporter, antagonist mode. In outline:
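Antagonist mode at EC50 TPO (26 pM) in IL-3-free medium; murine Ba/F3 cells with human TPO receptor and GPIIb-promoter luciferase, 24 hrs at 37 C before luminescent detection.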

As for `CN1CCc2cc(O)cc3c2C1Cc1ccc(O)c(O)c1-3` (stereo unspecified), the outcome in test [1] was inactive. The Potency was 11.2 µM (active) in [2], 12.6 µM (active) in [3], 8.91 µM (active) in test [4] and 18.5 µM (active) in test [6]. Besides, the Potency entry in test [5] is “inactive”.
Consider `C[C@@H](Cc1ccc(OCC(=O)O)cc1)NC[C@H](O)c1cccc(Cl)c1`, for which the Potency in test [7] is 6.31 µM (active).
Take `COc1cc(CCN)ccc1O`: the call in test [1] and in test [8] was inactive. Further, the Potency result in [2], in [3], in test [4], in test [5], in test [9] and in test [10] was “inactive” in each case. The Potency result in test [6] and in test [11] was “inactive” in each case.
Consider `N[C@@]1(C(=O)O)CC[C@H](C(=O)O)C1`, for which the Potency result in [12] is “inactive”.
As to `CC1OC(=O)C(C(C)C)NC(=O)C(C(C)C)OC(=O)C(C(C)C)NC(=O)C(C)OC(=O)C(C(C)C)NC(=O)C(C(C)C)OC(=O)C(C(C)C)NC(=O)C(C)OC(=O)C(C(C)C)NC(=O)C(C(C)C)OC(=O)C(C(C)C)NC1=O` (stereo unspecified), the Potency result in test [13] was “inactive”. Further, the call in [14] was inactive.
Regarding `C=C(C)CN1CC[C@@]23c4c5ccc(O)c4O[C@H]2c2[nH]c4ccccc4c2C[C@]3(O)[C@@H]1C5`, the result in [15] and in [16] was inactive.
Turning to `COc1ccc(-n2nc(C(F)(F)F)cc2-c2ccc(Cl)cc2)cc1`, the Potency result in test [17], in test [4], in test [5], in [9] and in test [10] was “inactive” in each case. In addition, in [3], the Potency is 12.6 µM (active).
For the compound `CN1[C@@H]2CC[C@H]1CC(O[C@@H](c1ccccc1)c1ccc(Cl)cc1)C2` (stereo partly specified), the activation in test [18] is -9.36%. For the same compound, the Potency in test [19] was 12.6 µM (active).
In the case of `CN1CCN(C(=O)O[C@@H]2c3nccnc3C(=O)N2c2ccc(Cl)cn2)CC1`, the Potency entry in [7] and in [13] was “inactive” throughout. The result in test [14] was inactive.
For the compound `c1ccc(CCCCN2CCC(c3ccccc3)CC2)cc1`, the Potency entry in test [12] is “inactive”.
Regarding `COc1ccc(CCN)cc1O`, the result in [1] and in test [8] was inactive. Besides, the Potency entry in [2], in [3], in test [4], in test [9], in test [10] and in test [6] was “inactive” in each case. Further, the Potency entry in test [11] is “inactive”.
`C/C(O)=C(/C#N)C(=O)Nc1cc(Br)ccc1Br`: in [7], the Potency was 7.94 µM (active). In test [17], the Potency result was “inactive”.
Take `CC(C)(c1ccc(OCC2CO2)cc1)c1ccc(OCC2CO2)cc1` (stereo unspecified): the Potency result in test [12] was “inactive”. Also, the Potency in test [11] was 28.2 µM (active).
As for `C[C@H](N)Cc1c[nH]c2ccc(O)cc12`, the activation in test [18] was -4.29%.
In the case of `NC(=NCCc1ccc(I)cc1)SCCCc1cnc[nH]1`, in test [12], the Potency is 0.794 µM (active).
As for `COC(=O)CN1CN(c2ccccc2)C2(CCN(Cc3ccc4ccccc4c3)CC2)C1=O`, in test [7], the Potency result was “inactive”.
As to `Cn1cc(C(=O)C(=O)N[C@H]2CN3CCC2CC3)c2ccccc21`, the Potency result in [7] was “inactive”.
